Our source for the growth values is PubChem BioAssay (NCI).

About 83,000 compounds went through this panel and 20% of them were active in at least one assay; those are over-represented in the sample as a whole.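 Interpretation: 100, growth as untreated; towards 0, rising growth inhibition; 0, no net growth; 0 to -100, cell death. Compounds scoring below 10 were considered active.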 Unmarked numbers belong to inactive results. The source made the active and inactive calls.

The experiment deals with MDA-MB-468 breast. The experiment is described as follows: NCI-60 one-dose screen, 48 h (100 = growth as untreated, 0 = no growth, -100 = all killed). Particulars: 10 µM unless noted.
Consider `C=CCOC(=O)C1=C(C)NC2=C(C(=O)CC(C)(C)C2)C1c1ccc(OC)cc1` (stereo not given), for which the growth is 110%.
The figure for `COc1ccc(-c2cc(-c3cc(OC)c(OC)c(OC)c3)c(C#N)c(=O)n2CCCCC(=O)O)cc1` is 109%; for `Cn1ncc(Cl)c1-c1cc(C(=O)N[C@H](CN)Cc2ccc(F)c(F)c2)oc1Cl` it is -69.6% (active); for `CCSc1nnc2n(Cc3ccccc3)c(=O)c3c(C)c(C(N)=O)sc3n12` it is 101%.
The same measure for `CCCCCCCCCCCCCC1=NCC[N+]1(CCO)Cc1ccccc1` (stereo not given): -81.2% (active).
As to `CC(=O)c1nn(-c2ccccc2)/c(=N/N=Cc2cn(-c3ccccc3)nc2-c2cc3ccccc3oc2=O)s1`, the growth was 103%.
The figure for `CC(=O)c1ccc(NCC(=O)Nc2ccccn2)cc1` is 106%.
In the case of `N#Cc1c(NC(=O)NCc2ccccc2)sc2c1CCCC2`, the growth is -33.5% (active).
On to `Cc1ccc2nc(C[n+]3ccc4ccccc4c3)ccc2c1`, for which the growth was -3.95% (active).
The same measure for `O=C(O)CCNC1CCCCC1`: 93.1%; for `CCOC(=O)C(C#N)Cc1ccccc1` (stereo not given): 115%; for `Cc1cccc(C)c1NC(=O)CN(CC(C)C)CC(O)COc1ccccc1` (stereo not given): 94.5%.
As for `COc1ccc(-c2nc3cc(C(=O)Nc4cc(OC)c(OC)c(OC)c4)ccc3n2C2CCCCC2)cc1`, the growth is 128%.
`CCOC(=O)/C(=C\c1ccc(-c2ccccc2)cc1)C(C)=O`: the growth is 95%.
For `CC(C)C(C(=O)CCN(C)C)c1ccc(Cl)cc1` (stereo not given), the growth was 78.6%.
The same measure for `O=C(CNCCN1CCOCC1)N1c2cccc3cccc(c23)N(C(=O)CNCCN2CCOCC2)C1c1cn(-c2ccccc2)nc1-c1cccc([N+](=O)[O-])c1`: 35.8%; for `C/C=C(\C)C(C(=O)NC1CCCCC1)N(C(=O)C1CCc2cc(F)ccc2O1)c1ccc(Cl)cc1` (stereo not given): 97%.
On to `CC(C)[N+]1(C)C2CC[C@@H]1CC(OC(=O)C(CO)c1ccccc1)C2` (stereo not given in full), for which the growth was 109%.
The same measure for `COc1cc2c(cc1OC)C(C(CCCCCC(CCC(C)C)C1NCCc3cc(OC)c(OC)cc31)CCC(C)C)NCC2` (stereo not given): -87.1% (active).
The figure for `CC1CCCCN1S(=O)(=O)c1ccc(CN=C=S)cc1` (stereo not given) is 17.4%; for `CSc1nc(CC(C)C)c(C#N)c(=O)n1C` it is -2.71% (active); for `CN1CCN(CC(=O)N(C)c2ccc(N=C(c3ccccc3)c3c(O)[nH]c4ccc(C#N)cc34)cc2)CC1` it is 93.8%.
The same measure for `c1ccc(-c2c(-c3ccccc3)[n+](Cc3ccc4ccccc4c3)c(-c3ccccc3)n2Cc2ccc3ccccc3c2)cc1`: -76.4% (active).
`CCOC(=O)C(O)C(O)(c1ccccc1)c1ccccc1` (stereo not given): the growth was 115%.
On to `O=C1C2=C(C(=O)c3c(O)ccc(O)c31)N(c1cccnc1)Cc1ccccc1O2`, for which the growth was -6.39% (active).
The figure for `CC[C@]1(O)C[C@@H]2CN(Cc3c([nH]c4ccccc34)[C@@](C(=O)OC)(c3cc4c(cc3OC)N(C)[C@H]3[C@@](O)(C(=O)OC)[C@H](OC(C)=O)[C@]5(CC)[C@@H]6C[C@@H]6CN6CC[C@]43[C@@H]65)C2)C1` is 8.25% (active); for `Cc1ccc(C2=Nc3c(ccc4c(C)c(C)c(=O)oc34)OC2)cc1` it is 113%; for `Cc1sc(N=Nc2ccc(N(C)C)cc2)[n+]([O-])c1C` it is 75.2%.
On to `COc1cc(/C(C)=C(\c2ccc(Cl)cc2)c2ccc(OCCN(C)C)cc2)ccc1F`, for which the growth is 45.6%.
The same measure for `N#Cc1c(-c2ccc(F)cc2)nc(N=Nc2c(O)[nH]c3ccccc23)nc1N1CCOCC1`: 59.1%; for `N#Cc1c(-c2ccc(F)cc2)cc(-c2cccc(Cl)c2)[nH]c1=O`: 81.4%.
The figure for `COc1ccc(-c2c[nH]c(C(=O)O)c2-c2cc(OC)c(OC)c(OC)c2)cc1` is 11.8%; for `CC1=C(C)C(=O)C(Nc2cccc(C(=O)OC(C)(C)C)c2)=C(Br)C1=O` it is -54% (active); for `Brc1ccc(Cn2nnnc2-c2ccn(-c3ccccc3)n2)cc1` it is 71.5%.
For the molecule `O=P(O)(O)C(O)(Cc1cccnc1)P(=O)(O)O`, the growth is 80.6%.
Turning to `N#C/C(=C\c1ccc(-c2ccc(F)cc2)o1)c1nc(-c2ccco2)cs1`, the growth is -47.2% (active).
As to `COc1cccc(CC(C)=C(c2ccc(OCCCN(C)C)cc2)c2ccc(OCCCN(C)C)cc2)c1`, the growth is -83.4% (active).
Regarding `NCCNc1nc(Nc2ccc(-c3nc4ccccc4[nH]3)cc2)c2cn[nH]c2n1`, the growth is 57.2%.
On to `Cc1ccc(-c2cc(-c3ccc(C)cc3)nc(N3CCN(CCNc4ccnc5cc(Cl)ccc45)CC3)n2)cc1`, for which the growth is 36.4%.
The same measure for `Cc1cc(C)nc(NS(=O)(=O)c2ccc(Nc3ccc4c5c(n(CCCN(C)C)c(=O)c4c3)-c3ccccc3C5=O)cc2)n1`: 111%.
